38 compounds from PubChem BioAssay (Tox21) can be followed below.

Unmarked numbers belong to inactive results. Active and inactive are the calls of the source. The call rests on the fitted dose curve; in most records, active means well fitted curve in the direction sought with a large enough effect in the repeat runs; inconclusive means weak or mixed curves; inactive means flat fitted curve, though single readings scatter.
On the % scale 0 is the no-effect control and ±100 the full control effect; tags describe the fitted curve by direction and shape or compound fluorescence and quenching.

The first test can be described thus: qHTS assay to test for compound auto fluorescence at 460 nm (blue) in HepG2 cell free culture (AID 720685). To be noted: Cell-free culture medium, blue autofluorescence 405/460 nm; series mostly up to 91.3 µM; fluorescence, % of fluorescent control: at the top concentration. The method, boiled down: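 Cell-free plates of MEM plus 10% FBS received 23 nL compound or DMSO vehicle; blue-channel (405/460 nm) intensity scored against triamterene as reference fluorophore.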
As for `O=C1OC(=O)C2C3C=CC(C3)C12` (stereo not given), the “fluorescence, % of fluorescent control” value is -0.128%.
Same read-out and setting: for `C=C(C)C(=O)OCCOCC` the value was 0.0819%; for `CC1(c2ccccc2)OC(C(=O)O)=CC1=O` (stereo not given), 0.027% [at 46 µM]; for `C[N+](C)(C)CCOC(=O)CCC(=O)OCC[N+](C)(C)C`, 0.113% [at 46 µM].
In the case of `CCOC(=O)Cc1cccc2ccccc12`, the “fluorescence, % of fluorescent control” value is -0.0513%.
On the same count and under the same terms, for `CC(=O)c1ccc2c(c1)N(CCCN(C)C)c1ccccc1S2` the value was 0.0422% [at 18.6 µM].
For the compound `Clc1ccc(Cn2c(CN3CCCC3)nc3ccccc32)cc1`, the fluorescence, % of fluorescent control was 0.0634% [at 18.6 µM].
`CC1=CC=C(C(C)C)CC1`: the “fluorescence, % of fluorescent control” value was 0.0365%.
On to `C[C@H]1C[C@H]2[C@@H]3CCC4=CC(=O)C=C[C@]4(C)[C@@]3(Cl)[C@@H](O)C[C@]2(C)[C@@]1(O)C(=O)CO`, for which the “fluorescence, % of fluorescent control” value is -0.122% [at 46 µM].
Same read-out and setting: for `CCCCCCCCO[C@@H]1O[C@H](CO)[C@@H](O)[C@H](O)[C@H]1O` the value was -0.0751%; for `CC(C)(O)c1ccc(CNC(=O)c2cccnc2Oc2ccc(F)cc2)cc1`, 0.0293%.
On the same count and under the same terms, for `COC(C)OC` the value was 0.0393%.
Turning to `CC(COCCO)OCCO` (stereo not given), the “fluorescence, % of fluorescent control” value was -0.0935%.
On the same count and under the same terms, the same measure for `O=S(=O)(Oc1ccc(Cl)cc1)c1ccccc1`: -0.0085%; for `COS(=O)(=O)C(F)(F)F`: -0.227% [at 95.7 µM]; for `CCNc1cc(O)ccc1C`: 4.07%.
Still for that read-out and setting: for `Nc1cccc([N+](=O)[O-])c1` the value was 0.0067%; for `CC/C=C\CCOC(=O)CC`, -0.0254%; for `O=C(c1ccc(F)cc1)C1CCN(CCn2c(=S)[nH]c3ccccc3c2=O)CC1`, 0.0949% [at 46 µM].
Same read-out and setting: the same measure for `CC(C)CC(=O)C1C(=O)c2ccccc2C1=O`: 0.0304%; for `ClCCOCCOCCCl`: -0.0087%; for `CCCCc1ncc(/C=C(\Cc2cccs2)C(=O)O)n1Cc1ccc(C(=O)O)cc1`: -0.062% [at 46 µM].
As to `CN(C)C(=O)NC1(c2ccccc2)CCN(CC[C@@]2(c3ccc(F)c(F)c3)CN(C(=O)c3ccccc3)CCO2)CC1`, the “fluorescence, % of fluorescent control” value is -0.0899%.
Still for that read-out and setting: the same measure for `CC(=O)NO`: -0.0655% [at 46 µM].
On to `COc1cc2nc(N3CCN(C(=O)C4COc5ccccc5O4)CC3)nc(N)c2cc1OC` (stereo not given), for which the “fluorescence, % of fluorescent control” value was -0.154% [at 46 µM].
For `CC1=CCCC(C)(C)C12CCC(C)O2` (stereo not given), the “fluorescence, % of fluorescent control” value was -0.0463%.
Still for that read-out and setting: for `Nc1ccccc1S(=O)(=O)c1ccccc1` the value was 0.0231%; for `COc1ccc(C(=O)c2ccc(OC)cc2O)c(O)c1`, 0.0899%; for `C#CCN(C)CCCOc1ccc(Cl)cc1Cl`, -0.0113% [at 46 µM].
Same read-out and setting: the same measure for `CC(=O)c1ccc2c(c1)N(CCCN1CCC(CCO)CC1)c1ccccc1S2`: -0.0052% [at 18.6 µM].
The same measure, in the same setting: for `COC(=O)c1ccc(I)cc1S(=O)(=O)NC(=O)Nc1nc(C)nc(OC)n1` the value was 0.183%.
As to `C=C1[C@H]2CC[C@@H]3[C@H]2C(C)(C)CCC[C@]13C`, the “fluorescence, % of fluorescent control” value is 0.0719%.

A short description of the next test: qHTS assay to test for compound auto fluorescence at 535 nm (green) in HepG2 cell free culture (AID 720686). Further: potency means the concentration at half of the fitted maximal effect. The settings on record: Cell-free medium, green autofluorescence 485/535 nm; series mostly up to 91.3 µM; fluorescence, % of fluorescein control: at the top concentration.
With `NCC(=O)CCC(=O)O`, the “fluorescence, % of fluorescein control” value is 0.0282% [at 46 µM].
As to `O=C1OC(=O)C2C3C=CC(C3)C12` (stereo not given), the “fluorescence, % of fluorescein control” value was 0.0519%.
In the case of `C=C(C)C(=O)OCCOCC`, the “fluorescence, % of fluorescein control” value was 0.0536%.
Still for that read-out and setting: for `CC1(c2ccccc2)OC(C(=O)O)=CC1=O` (stereo not given) the value was -0.189% [at 46 µM]; for `C[N+](C)(C)CCOC(=O)CCC(=O)OCC[N+](C)(C)C`, 0.0408% [at 46 µM]; for `CCOC(=O)Cc1cccc2ccccc12`, 0.139%.
Turning to `CC(=O)c1ccc2c(c1)N(CCCN(C)C)c1ccccc1S2`, the fluorescence, % of fluorescein control is -0.0543% [at 18.6 µM].
The same measure, in the same setting: the same measure for `CN1CCN(C(c2ccccc2)c2ccccc2)CC1`: 0.0024% [at 18.6 µM]; for `Clc1ccc(Cn2c(CN3CCCC3)nc3ccccc32)cc1`: -0.0084% [at 18.6 µM].
On the same count and under the same terms, for `CC1=CC=C(C(C)C)CC1` the value was 0.0353%; for `C[C@H]1C[C@H]2[C@@H]3CCC4=CC(=O)C=C[C@]4(C)[C@@]3(Cl)[C@@H](O)C[C@]2(C)[C@@]1(O)C(=O)CO`, 0.0034% [at 46 µM].
On the same count and under the same terms, for `CCCCCCCCO[C@@H]1O[C@H](CO)[C@@H](O)[C@H](O)[C@H]1O` the value was 0.0649%; for `CC(C)(O)c1ccc(CNC(=O)c2cccnc2Oc2ccc(F)cc2)cc1`, -0.0858%; for `c1ccc(CNCCNCc2ccccc2)cc1`, -0.203% [at 46 µM].
Take `COC(C)OC`: the “fluorescence, % of fluorescein control” value is -0.09%.
For `CC(COCCO)OCCO` (stereo not given), the “fluorescence, % of fluorescein control” value is 0.0865%.
On the same count and under the same terms, for `O=S(=O)(Oc1ccc(Cl)cc1)c1ccccc1` the value was 0.0826%; for `COS(=O)(=O)C(F)(F)F`, -0.0907% [at 95.7 µM]; for `CCNc1cc(O)ccc1C`, 2.91%.
Same read-out and setting: the same measure for `Nc1cccc([N+](=O)[O-])c1`: 0.0378%.
Same read-out and setting: the same measure for `CC/C=C\CCOC(=O)CC`: -0.0128%.
On to `O=C(c1ccc(F)cc1)C1CCN(CCn2c(=S)[nH]c3ccccc3c2=O)CC1`, for which the “fluorescence, % of fluorescein control” value was 0.0043% [at 46 µM].
Regarding `CCN(CC)c1ccc2c(-c3ccccc3C(=O)O)c3ccc(=[N+](CC)CC)cc-3oc2c1`, the Potency was 31.6 µM [fluorescent] (active).
Consider `CC(C)CC(=O)C1C(=O)c2ccccc2C1=O`, for which the “fluorescence, % of fluorescein control” value was 0.0102%.
The same measure, in the same setting: for `ClCCOCCOCCCl` the value was -0.0413%.
Still for that read-out and setting: for `CCCCc1ncc(/C=C(\Cc2cccs2)C(=O)O)n1Cc1ccc(C(=O)O)cc1` the value was 0.0409% [at 46 µM].
Same read-out and setting: for `CN(C)C(=O)NC1(c2ccccc2)CCN(CC[C@@]2(c3ccc(F)c(F)c3)CN(C(=O)c3ccccc3)CCO2)CC1` the value was 0.0603%; for `CC(=O)NO`, -0.158% [at 46 µM]; for `COc1cc2nc(N3CCN(C(=O)C4COc5ccccc5O4)CC3)nc(N)c2cc1OC` (stereo not given), -0.0061% [at 46 µM].
With `CC1=CCCC(C)(C)C12CCC(C)O2` (stereo not given), the “fluorescence, % of fluorescein control” value was 0.008%.
In the case of `Nc1ccccc1S(=O)(=O)c1ccccc1`, the “fluorescence, % of fluorescein control” value is 0.0309%.
As for `COc1ccc(C(=O)c2ccc(OC)cc2O)c(O)c1`, the “fluorescence, % of fluorescein control” value was 0.0248%.
Turning to `C#CCN(C)CCCOc1ccc(Cl)cc1Cl`, the “fluorescence, % of fluorescein control” value was -0.004% [at 46 µM].
For the compound `C=CC1CC2C=CC1C2` (stereo not given), the “fluorescence, % of fluorescein control” value is -0.14%.
In the case of `CC(=O)c1ccc2c(c1)N(CCCN1CCC(CCO)CC1)c1ccccc1S2`, the fluorescence, % of fluorescein control is 0.041% [at 18.6 µM].
In the case of `COC(=O)c1ccc(I)cc1S(=O)(=O)NC(=O)Nc1nc(C)nc(OC)n1`, the “fluorescence, % of fluorescein control” value was -0.0052%.
In the case of `C=C1[C@H]2CC[C@@H]3[C@H]2C(C)(C)CCC[C@]13C`, the “fluorescence, % of fluorescein control” value is -0.0043%.
Same read-out and setting: the same measure for `COC(=O)C1=C(C)NC(COC(N)=O)=C(C(=O)OC(C)C)C1c1cccc(Cl)c1Cl` (stereo not given): -0.0329% [at 46 µM].
